Hits are enriched below; roughly 22% of the tested compounds scored in any of these assays.
CYP2C9 activ – human CYP2C9 activators, primary screen, biochemical, luminescence | recombinant CYP2C9, luciferin-H conversion; active compounds read high; factor 1 = untreated enzyme, 0 = blocked | 96,000 tested, 1.4% active | AID 1024, 2008 | activation factor at 5 µM;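 active = activation factor of 2 or more for CYP2C9 at a 5 µM dose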
CYP2C19 inh – blockers of cytochrome P450 2C19 activity – biochemical, luminescence, ADME assay, primary screen | 96,000 tested, 21% active | inhibition, % at 5 µM | CYP2C19 Supersomes, luciferin-H EGE luminescence, 30 min | AID 778, 2007 | P33261;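 active = CYP2C19 inhibition above a set limit at 5 µM in the primary screen, cut at about 50% in these data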
Target sequence (P33261 whole entry, looked up): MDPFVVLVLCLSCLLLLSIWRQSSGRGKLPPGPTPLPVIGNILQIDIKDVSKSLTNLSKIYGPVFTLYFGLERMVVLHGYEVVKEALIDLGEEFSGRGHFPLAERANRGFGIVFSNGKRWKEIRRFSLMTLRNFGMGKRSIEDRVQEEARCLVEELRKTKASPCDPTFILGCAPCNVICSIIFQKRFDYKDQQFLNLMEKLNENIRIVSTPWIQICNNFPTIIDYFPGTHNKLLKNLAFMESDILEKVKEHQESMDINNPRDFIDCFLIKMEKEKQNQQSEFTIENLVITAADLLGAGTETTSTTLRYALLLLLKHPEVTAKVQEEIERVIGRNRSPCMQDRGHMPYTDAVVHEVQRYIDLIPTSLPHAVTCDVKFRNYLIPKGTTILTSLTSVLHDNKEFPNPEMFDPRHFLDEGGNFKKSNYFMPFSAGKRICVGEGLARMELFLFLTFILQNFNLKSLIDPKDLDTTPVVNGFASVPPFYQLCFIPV
CYP2C9 inh – blockers of cytochrome P450 2C9 activity – biochemical, luminescence, ADME assay, primary screen; CYP2C9 Supersomes, luciferin-H conversion; 96,000 tested, 20% active; inhibition, % at 5 µM; P11712;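 active = blocking of liver enzyme CYP2C9 beyond about 50% at 5 µM, limit read from the data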
Measles CPE – compounds protecting cells from measles virus cytopathic effect, primary screen, measles RdRp inhibitor project, single point, MLSMR library, absorbance | AID 841, 2007 | 140,000 tested, 1.5% active | Measles virus-infected cells, CPE protection | protection (pct of control), % at 4 µM; in the data active = protection mostly above about 24%, no sharp cut-off; inactive = mostly below about 26%
CYP2C19 activ – human CYP2C19 activators, primary screen, biochemical, luminescence. Cytochrome P450 2C19 (Homo sapiens), P33261. recombinant CYP2C19, luciferin-H EGE luminescence; active compounds read high; 0 = fully inhibited enzyme, 1 = untreated enzyme. activation factor at 5 µM. 96,000 tested, under 10 active;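 active = activation factor of at least 2 at 5 µM in the primary screen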
A number is an active result; n = inactive; x = no result shown.

SMILES | CYP2C9 activ | CYP2C19 inh | CYP2C9 inh | Measles CPE | CYP2C19 activ
O=C(COc1ccc2c(c1)OCO2)NC12CC3CC(CC(C3)C1)C2 | n | 93.8 | 74.6 | n | n
FC(F)(F)c1nnc2sc(-c3cccs3)nn12 | n | n | n | n | n
CCc1ccc(/C=C2/C(=O)N(c3ccccc3)C(=S)N2CC(=O)OC)s1 | x | x | x | n | x
O=C(CSc1nnc(Cn2c(=O)sc3ccccc32)n1-c1ccccc1)Nc1nccs1 | n | n | 68 | n | n
O=C(COC(=O)c1ccccc1NC(=O)c1ccco1)Nc1ncc(Cl)cc1Cl | n | n | 64 | n | n
O=C(c1ccccc1)N1CCN(C(=O)c2ccccc2)CC1 | x | x | x | 38 | x
COC(=O)C1=C(C(=O)c2ccc(C)cc2)C(c2ccc(O)c(OC)c2)n2nnnc2N1 (centres undefined) | n | n | 68.8 | n | n
Cc1nc2ccc(S(=O)(=O)NCC(=O)N3CCC(C)CC3)cc2s1 | n | 50 | n | n | n
O=C(NC(NCc1cccnc1)C(Cl)(Cl)Cl)c1cccc2ccccc12 (centres undefined) | x | x | x | n | x
CCCN=C(C)C1=C(O)c2ccccc2C1=O | x | x | x | n | x
CCc1ccc(CCC(=O)Nc2ncc(Cc3ccccc3Cl)s2)o1 | x | x | x | n | x
Nc1nonc1-c1nc2ccccc2n1CC(=O)NC1CCCC1 | n | 52 | n | n | n
Cc1cccc(N2CN(Cc3ccco3)CNC2=S)c1C | x | x | x | n | x
Cc1ccc(C(=O)N/C(=C/c2cccs2)C(=O)NCCCn2ccnc2)cc1 | x | x | x | n | x
O=C(NCc1cccnc1)C1CCCN(S(=O)(=O)c2ccc(Cl)cc2)C1 (centres undefined) | n | 85 | 77 | n | n
Cc1ccc(S(=O)(=O)NCC(=O)OC(C(=O)c2ccccc2)c2ccccc2)cc1 (centres undefined) | n | n | 56.6 | n | n
COc1cccc(NC(=O)CC2C(=O)NC3CCCCC3N2C(=O)c2ccc(F)cc2)c1 (centres undefined) | n | n | n | n | n
CC(=O)c1cc(Cc2csc(C(C)=O)c2)cs1 | n | 62.3 | n | x | n
COCCNC(C(=O)Nc1cc(Cl)cc(Cl)c1)c1ccccc1 (centres undefined) | n | 53.6 | 69.6 | n | n
O=C(Cc1cnn(-c2ccccc2)c1)c1ccc(O)c(O)c1O | n | 65 | 79 | n | n
O=C(CSCc1ccccc1)NCc1ccc2c(c1)OCO2 | n | 54 | 91 | n | n
Cc1c(NC(=O)c2nn3c(c2Br)NC(c2ccccc2)CC3C(F)(F)F)c(=O)n(-c2ccccc2)n1C (centres undefined) | x | x | x | n | x
COC(C(=O)Nc1cccc(F)c1)c1ccccc1 (centres undefined) | n | 50 | n | n | n
O=S(=O)(NCCc1csc(-c2cccnc2)n1)c1cccs1 | n | 94 | 66 | n | n
CCCN(CCC)CCCNC(=O)C1c2cc(OC)c(OC)cc2C(=O)N(C)C1c1cccs1 (centres undefined) | n | n | n | n | n
SMILES | CYP2C9 activ | CYP2C19 inh | CYP2C9 inh | Measles CPE | CYP2C19 activ
Cc1cccc(C)c1NC(=O)CSc1nnc(-c2ccco2)c(-c2ccco2)n1 | n | n | n | n | n
Cc1cc2cc(C)c3nnc(SCC(=O)N4CCc5ccccc54)n3c2cc1C | n | n | n | n | n
CCOC(=O)C1CCN(Cc2nc3ccc(Cl)cc3n2CCO)CC1 | n | n | n | n | n
CCN(CC)S(=O)(=O)c1ccc(Oc2ccc(S(=O)(=O)N(CC)CC)cc2)cc1 | n | 67 | 87 | n | n
CCOC(=O)c1c(C(=O)OCC)c(C)n(Cc2cc(OC)c(OC)c(OC)c2)c1C | x | x | x | n | x
Fc1ccc(Cn2nnnc2CN2CCc3ccccc3C2)cc1 | n | 58 | n | n | n
Cc1ccc2[nH]c(=O)c(CN(CCO)C(=O)NCc3ccccc3)cc2c1 | n | n | n | n | n
O=C(CSc1nnnn1C1CCCC1)N1CCCc2ccccc21 | n | 91 | n | n | n
CC1(C)Cc2ccccc2-c2nnc(C(F)(F)F)n21 | x | x | x | 41 | x
CC(C)(C)NC(=O)NC(=O)COc1ccccc1C#N | n | 51 | n | n | n
CC(=O)C1=C(C)NC(SCC(=O)c2cc(Cl)ccc2Cl)=C(C#N)C1c1ccco1 (centres undefined) | n | 100 | 100 | x | n
CCOC(=O)N1CCC(NC(=O)c2ccc(NC(=O)C3CCCO3)cc2)CC1 (centres undefined) | n | n | n | n | n
CS/C(=N\S(=O)(=O)c1ccccc1)c1ccccc1 | x | x | x | n | x
Cc1cc(C(=O)COC(=O)C2=COCCO2)c(C)n1-c1ccc2c(c1)OCO2 | n | 92 | 85 | n | n
CCOC(=O)N1CCN(C(=O)c2ccc(OC)c(OC)c2)CC1 | n | n | n | n | n
Cc1cc(C)c(S(=O)(=O)c2ccccc2)c(OC(=O)c2c(Cl)cccc2Cl)n1 | n | n | n | n | n
COC(=O)c1coc(-c2ccc(OC)cc2)c1C(=O)OC | n | 63 | n | n | n
O=C(Nc1ccccc1Oc1ccccc1)c1cnccn1 | n | n | n | n | n
CCc1nc(N2CCN(C(=O)c3ccccc3)CC2)c(C#N)c2c1COC(C)(C)C2 | n | 75 | 77 | n | n
CCCCN(C)C(=O)CCC(=O)NNc1nc2ccccc2c2nc(C)nn12 | x | x | x | n | x
CCN(CC)S(=O)(=O)c1cccc(C(=O)N2CC(O)CC2C(=O)O)c1 (centres undefined) | n | n | n | 28.2 | n
CC(C)c1ccc(-c2nnn(Cc3nc4ccccc4s3)n2)cc1 | n | n | 51.1 | n | n
C=CCSC1=C(C#N)C(c2cccc(OC)c2)CC(=O)N1 (centres undefined) | n | 52 | n | n | n
O=C(O)CC(NC(=O)c1sc2ccccc2c1Cl)c1ccc(F)cc1 (centres undefined) | x | x | x | n | x
CSc1nnc(Cn2c(=O)sc3ccccc32)n1-c1ccccc1 | n | 53 | n | n | n
SMILES | CYP2C9 activ | CYP2C19 inh | CYP2C9 inh | Measles CPE | CYP2C19 activ
COc1cccc(C2=CC(c3ccc(N(C)C)cc3)n3ncnc3N2)c1 (centres undefined) | n | n | 53 | n | n
C=CCC(CC=C)(NC(=O)c1cccc(C)c1)c1ccccc1 | x | x | x | n | x
CCC(C)NC(=O)COC(=O)c1oc2ccccc2c1CSc1ccc(Cl)cc1 (centres undefined) | x | x | x | n | x
COc1cccc(OC)c1OCCOc1ccccc1OC(C)C | n | 82 | n | n | n
Cc1ccc(S(=O)(=O)N2CCC(C(=O)NCc3cccnc3)CC2)cc1 | n | n | n | n | n
O=C1CCCC2=C1C(c1cccs1)n1ncnc1N2 (centres undefined) | n | n | n | n | n
COc1ccc(C(=O)N2c3ccccc3C(=O)OC2c2ccc3c(c2)OCO3)cc1 (centres undefined) | n | 83 | 81 | n | n
CCOc1ccc(S(=O)(=O)Nc2cccc(N(C)S(C)(=O)=O)c2)cc1 | n | 93 | n | n | n
CC(=O)/C(=C\Nc1ccc(OCc2ccccc2)cc1)c1ccccc1 | n | n | 85 | n | n
NNC(=O)CC12CC3CC(C1)CC(n1ncnn1)(C3)C2 | x | x | x | n | x
COc1ccc(S(=O)(=O)N(CC(=O)NCC2CCCO2)c2ccccc2)cc1OC (centres undefined) | n | n | n | n | n
O=C(CCN1CCCCC1)Nc1ccc(Br)cc1 | x | x | x | n | x

Screening data from PubChem BioAssay.
